Test results from PubChem BioAssay (EPA / NIEHS).
Where “and” joins values, the source holds several entries; their conditions need not be identical. Equal entries are not always repeated. Inconclusive results are not listed. Calls of active or inactive are those of the source. The calls were made as follows: active = hit-call score of the fitted dose curve at least 0.9, where 1 is the maximum; inconclusive = response in the unintended direction; inactive = score below 0.9.

What follows are compounds tested against chimpanzee Androgen Receptor (AR), AR (gene 747460) (UniProt O97775) (assay: NVS_NR_cAR: NovaScreen (NVS) Nuclear Receptor Binding Assay for chimpanzee Androgen Receptor (AR) (AID 2283346);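 also: a loss of bound radioligand signal versus DMSO counts as binding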).
chimpanzee Androgen Receptor (AR), AR (gene 747460), sequence (O97775 whole entry, looked up): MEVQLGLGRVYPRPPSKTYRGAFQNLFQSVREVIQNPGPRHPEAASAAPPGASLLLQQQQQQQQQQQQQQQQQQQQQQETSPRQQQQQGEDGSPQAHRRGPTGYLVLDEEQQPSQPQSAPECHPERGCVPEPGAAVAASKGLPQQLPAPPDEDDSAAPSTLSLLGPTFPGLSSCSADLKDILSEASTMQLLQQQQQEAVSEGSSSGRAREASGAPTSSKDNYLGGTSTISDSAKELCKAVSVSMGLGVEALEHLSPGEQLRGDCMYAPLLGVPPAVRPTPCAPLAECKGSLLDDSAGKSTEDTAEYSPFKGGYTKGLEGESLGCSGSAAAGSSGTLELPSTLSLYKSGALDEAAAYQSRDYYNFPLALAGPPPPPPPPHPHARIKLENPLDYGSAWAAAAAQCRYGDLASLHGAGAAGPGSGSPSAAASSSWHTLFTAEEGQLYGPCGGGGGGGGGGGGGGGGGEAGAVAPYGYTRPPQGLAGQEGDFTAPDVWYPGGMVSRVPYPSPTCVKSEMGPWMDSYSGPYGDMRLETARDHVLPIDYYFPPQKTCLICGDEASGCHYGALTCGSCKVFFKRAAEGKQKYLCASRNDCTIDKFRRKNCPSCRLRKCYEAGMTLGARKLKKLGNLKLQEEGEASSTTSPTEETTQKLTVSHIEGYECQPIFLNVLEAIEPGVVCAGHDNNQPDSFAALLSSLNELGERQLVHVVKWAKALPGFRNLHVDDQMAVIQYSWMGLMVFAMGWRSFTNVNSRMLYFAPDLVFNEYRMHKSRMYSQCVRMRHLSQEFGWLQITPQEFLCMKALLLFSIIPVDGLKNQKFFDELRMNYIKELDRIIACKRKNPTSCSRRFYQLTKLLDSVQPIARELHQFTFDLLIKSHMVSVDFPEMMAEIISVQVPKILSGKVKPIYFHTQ
Method: NVS_NR_cAR is a biochemical, single-readout assay that uses extracted gene-proteins from Sf9/Sf21 in a cell-free assay. Measurements were taken 72 hours after chemical dosing in a 96-well plate.NVS_NR_cAR is one of one assay component(s) measured or calculated from the NVS_NR_cAR assay. It is designed to make measurements of radioligand binding, a form of binding reporter, as detected with scintillation counting signals by Lysate-based radiodetection technology.Data from the assay component NVS_NR_cAR was analyzed into 1 assay endpoint. This assay endpoint, NVS_NR_cAR, was analyzed in the positive analysis fitting direction relative to DMSO as the negative control and baseline of activity. Using a type of binding reporter, loss-of-signal activity can be used to understand changes in the binding as they relate to the gene AR. Furthermore, this assay endpoint can be referred to as a primary readout, because the performed assay has only produced 1 assay endpoint. To generalize the intended target to other relatable targets, this assay endpoint is annotated to the nuclear receptor intended target family, where the subfamily is steroidal.
Binding assays used specific radioligands (tritiated, iodinated) with non-radioactive competitive displacement ligands in agonist or antagonist protocols (as indicated) and various reference compounds and inhibitors to titrate specific binding to receptors and transporters. Most enzyme assays (CYPs, kinases, phosphatases, proteases, HDACs) used recombinant protein and specific substrates (fluorescence mostly, some colorimetric and radioactive) and inhibitors, followed by a biochemical separation of substrate and product. All assays for the biochemical HTS were initially run in duplicate at a single concentration (10 uM for CYP450 assays and 25 uM for all others). […] Each assay was run with positive and negative controls, and concurrent controls on every plate. The follow-up (secondary) screen tested active chemical-pairs in concentration series, as well as a few additional assays not tested in the primary screen, some selected negative inactives, and several cases re-run in the concentration series for confirmatory purposes.
For Nc1ccc(Cl)cc1N, the AC50 was 25 µM (active).
For CCC(C)c1ccc(O)cc1 (configuration not stated), the AC50 was 23 µM (active).
With C[C@]12C=CC3=C4CCC(=O)C=C4CC[C@H]3[C@@H]1CC[C@@H]2O the AC50 was 2.29 nM (active) and 6.45 nM (active).
For Cc1cccc(N)c1N, the AC50 was 5.01 µM (active).
For Nc1ccc(Oc2ccc(N)cc2)cc1, the outcome was “inactive”.
With CCCCCCCCn1sccc1=O the AC50 was 9.46 µM (active).
For CC(C)(C)C(O)(CCc1ccc(Cl)cc1)Cn1cncn1 (configuration not stated), the AC50 was 14.9 µM (active).
For CN(C)[C@@H]1C(=O)C(C(N)=O)=C(O)[C@@]2(O)C(=O)C3=C(O)c4c(O)cccc4[C@@](C)(O)[C@H]3C[C@@H]12, the AC50 was 37.4 µM (active).
In the case of Oc1ccc2ccc3cccc4ccc1c2c34, the AC50 is reported as 8.27 µM (active).
For [Cl-].[Cl-].[Hg+2], the outcome was “inactive”.
With CCC[CH2][Sn]([Cl])([CH2]CCC)[CH2]CCC the AC50 was 7.19 µM (active).
With Nc1ccc([N+](=O)[O-])cc1 the AC50 was 25 µM (active).
